The source of these data is PubChem BioAssay (NCI).

The structures appear in SMILES notation. Values joined by “and” are separate entries in the source; they are usually repeats but may differ in a detail not shown here. Identical values can stand only once. This is part of a sample that, as a whole, favours compounds with a hit. Of some 83,000 tested, about 20% had one in any assay.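 Cells were grown in 96-well plates and exposed to the test compound at a single concentration for 48 hours; results are reported as percent growth, with values below 10 considered active.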 Active and inactive are the calls of the source.

In this assay the test system is HL-60(TB) leukemia. The assay can be described thus: NCI-60 one-dose screen, 48 h (100 = growth as untreated, 0 = no growth, -100 = all killed). The following applies: 10 µM unless noted.
Consider `CCN(CC)CCOc1nc2cc(OC)c(OC)cc2c2c1-c1ccc(OC)cc1C2=O`, for which the growth was 93.4% (inactive). In the case of `C#CCn1cnc2c(Nc3cccc(NC(=O)C=C)c3)ncnc21` it was 99.6% (inactive); in that of `COC(=O)CC[C@H](C)[C@H]1CC[C@H]2[C@@H]3CC[C@@H]4CC5(CC[C@]4(C)[C@H]3CC(=O)[C@]12C)Nc1ccccc1NC5=NC(C)(C)C` (stereo not given in full), 43.6% (inactive); in that of `Cc1nn(-c2ccc(Cl)cc2)c2ncnc(N/N=C/c3ccccc3O)c12`, -4.93% (active) and 1.67% (active). As to `CCOC(=O)c1cc(C(=O)c2cc(OC)c(OC)c(OC)c2)n2ccc(-c3ccncc3)cc12`, the growth was 65% (inactive). `COCCOc1cnc2ccn([C@H](C)c3nnc4c(F)cc(-c5cnn(C)c5)cn34)c(=O)c2c1`: the growth is 136% (inactive). Consider `COc1cccc(Cn2c(-c3nonc3NC(C)=O)nc3ccccc32)c1`, for which the growth was -2.59% (active). In the case of `C(=C\c1nc2ccccc2s1)/c1ccc(N2CCOCC2)s1` it was 24% (inactive); in that of `COCCNC(C(=O)c1ccccc1)c1ccccc1` (stereo not given), 103% (inactive). On to `COC(=O)[C@H](Cc1cnc[nH]1)NC(=O)[C@@H](NC(=O)Nc1cc(C(F)(F)F)cc(C(F)(F)F)c1)C(C)C`, for which the growth is -62.5% [100 µM] (active).

On to `CC(C)(O)C#CC#CC(C)(C)O`, for which the growth is 104% (inactive). Then `COC(=O)c1c2c(c(C)[n+]([O-])c1C)C(=O)C(NCc1ccc(O)cc1)=CC2=O`, with -8.85% (active).

For `COC(=O)/C(CCC=C(C)C)=C1\[C@@H](OC(C)=O)C[C@@]2(C)[C@H]1CC(=O)N[C@H]1[C@@]3(C)CCNC(=O)[C@@H](C)[C@@H]3CC[C@@]12C`, the growth is 102% (inactive). In the case of `CC(=O)Nc1ccc2c(c1)Cc1cc(F)ccc1-2` it was 66.8% (inactive).

In the case of `O=C(CN1CCN(c2cc3c(cc2F)c(=O)c(C(=O)O)cn3C2CC2)CC1)Nc1nc(-c2ccccc2)cs1`, the growth was 82.1% (inactive). `COc1cc(C2CC(c3cccc(Br)c3)=NN2C(C)=O)cc(OC)c1OC` (stereo not given): the growth is 78.2% (inactive).

For `CCNC1(NC#N)CCCCC1`, the growth was 96.8% (inactive). In the case of `COc1ccc(-c2nc(-c3nc4ccc(F)cc4[nH]3)cc3c2[nH]c2ccccc23)cc1` it was 26.1% (inactive); in that of `O=C(O)[C@@H]1c2ccccc2-c2ccccc2[C@H]1C(=O)O`, 91.3% (inactive); in that of `CCn1c(Sc2nnc(NC(=O)CCN3CCCC3)s2)nc2c1c(=O)n(C)c(=O)n2C`, 104% (inactive). With `CCN(CC)CCCNc1cccc2c(SCc3ccccc3)ccnc12`, the growth was -67.5% (active). Regarding `O=[N+]([O-])c1cccc(/C=C/c2ccc3ccccc3n2)c1`, the growth was 90.8% (inactive). As for `O=C(CCCn1c2c(sc3ccccc32)c(=O)n2nnc(-c3ccccc3)c12)NCCc1cnc[nH]1`, the growth is 82.4% (inactive).

Regarding `COc1ccc(C(=O)c2ccc(OC)c(OC)c2OC)cc1`, the growth is 22.3% (inactive) and -8.89% (active). Consider `CN1C2CCC1CN(c1cnc(C(=O)Nc3cc(F)cc4cccnc34)cn1)C2`, for which the growth was 5.69% (active). With `COc1cc(C2CC(c3cccc(Nc4ccnc5cc(Cl)ccc45)c3)=NN2C=O)cc(OC)c1OC` (stereo not given), the growth is -7.92% (active).

Consider `O=c1ccn2nc3ccccc3c2[nH]1`, for which the growth is 93.1% (inactive).

For the compound `Cc1cc2nc3c4cc(O)ccc4n(CCN(C)C)c3nc2cc1C`, the growth is 7.36% (active). Regarding `COc1cc2cc(Oc3ccc(NC(=O)Nc4cccc(C(F)(F)F)c4)cc3)c(C)nc2cc1OCCN1CCOCC1`, the growth is 66.9% (inactive). As to `CCOC(=O)c1nc2c3ccccc3ccn2c1C(=O)OCC`, the growth is 97.1% (inactive). In the case of `CCN(CC)CCNC(=O)c1c(C)[nH]c(/C=C2\C(=O)Nc3cc(NC(=O)NC(=O)c4ccc(OC)cc4F)ccc32)c1C` it was 95.9% (inactive). Regarding `Cn1ccnc1C(=O)/C=C/c1ccc(CC(=O)Nc2ccc(C(F)(F)F)cc2)cc1`, the growth was -2.06% (active).

`C=CC(=O)Nc1cccc(-c2nc(SC)nc(Nc3ccccc3OC)c2C#N)c1`: the growth was 14.1% (inactive).

Regarding `Fc1ccc(CNc2cccc3[nH]c(C(F)(F)F)nc23)cc1`, the growth is 55% (inactive).

Take `CCc1c(C)c2cc(-n3c(-c4ccc(OC)cc4)csc3=N)c(O)c(C)c2oc1=O`: the growth is -28.2% (active).

For `CN1CCN(CCCN2c3ccccc3Sc3ccc(Cl)cc32)CC1`, the growth was 98.9% (inactive) and 50.7% (inactive).

On to `COc1ccc(-c2nc3ncccn3c2-c2nnc(-c3ccc(F)cc3)o2)cc1`, for which the growth was 91.1% (inactive). On to `O=C(OCc1ccc2c(Br)cc(Br)c(O)c2n1)c1cc2ccccc2[nH]1`, for which the growth is -46.1% (active). Take `Cc1ccc(-n2c(-c3cc4c([nH]c5ccccc54)c(-c4cccc(O)c4)n3)n[nH]c2=S)cc1`: the growth is 2.59% (active). Then `CCN1CCN(c2cc(C(=O)Nc3nc(-c4cc(OC)c(OC)c(OC)c4)cs3)cc(C(F)(F)F)c2)CC1`, with 41.4% (inactive).
